Columns and labels:
[1] = molecular target: T1, Serine/threonine-protein kinase TBK1 (Homo sapiens) (UniProt Q9UHD2); details: at 10 µM
T1 sequence (whole entry): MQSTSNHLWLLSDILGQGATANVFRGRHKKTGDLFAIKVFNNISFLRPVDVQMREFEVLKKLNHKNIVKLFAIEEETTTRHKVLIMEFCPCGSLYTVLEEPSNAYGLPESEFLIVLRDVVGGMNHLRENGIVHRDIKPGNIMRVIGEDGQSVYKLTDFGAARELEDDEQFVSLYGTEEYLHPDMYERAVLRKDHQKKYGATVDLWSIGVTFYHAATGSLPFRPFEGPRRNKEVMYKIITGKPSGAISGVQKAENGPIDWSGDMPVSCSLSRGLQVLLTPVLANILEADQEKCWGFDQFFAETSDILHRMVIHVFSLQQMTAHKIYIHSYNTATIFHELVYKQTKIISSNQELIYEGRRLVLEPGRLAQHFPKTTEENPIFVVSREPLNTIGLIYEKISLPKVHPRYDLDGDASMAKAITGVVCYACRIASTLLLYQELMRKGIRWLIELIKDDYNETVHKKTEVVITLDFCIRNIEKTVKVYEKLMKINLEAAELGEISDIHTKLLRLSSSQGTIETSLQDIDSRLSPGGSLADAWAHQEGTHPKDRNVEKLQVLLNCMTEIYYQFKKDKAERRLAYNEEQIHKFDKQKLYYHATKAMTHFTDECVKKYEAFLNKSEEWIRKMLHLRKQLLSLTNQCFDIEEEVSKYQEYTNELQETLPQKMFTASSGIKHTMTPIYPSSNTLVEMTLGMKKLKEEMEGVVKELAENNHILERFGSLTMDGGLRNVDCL

[2] = molecular target: T2, TGF-beta receptor type-1 (Homo sapiens) (UniProt P36897); details: at 1 µM
T2 sequence (whole entry): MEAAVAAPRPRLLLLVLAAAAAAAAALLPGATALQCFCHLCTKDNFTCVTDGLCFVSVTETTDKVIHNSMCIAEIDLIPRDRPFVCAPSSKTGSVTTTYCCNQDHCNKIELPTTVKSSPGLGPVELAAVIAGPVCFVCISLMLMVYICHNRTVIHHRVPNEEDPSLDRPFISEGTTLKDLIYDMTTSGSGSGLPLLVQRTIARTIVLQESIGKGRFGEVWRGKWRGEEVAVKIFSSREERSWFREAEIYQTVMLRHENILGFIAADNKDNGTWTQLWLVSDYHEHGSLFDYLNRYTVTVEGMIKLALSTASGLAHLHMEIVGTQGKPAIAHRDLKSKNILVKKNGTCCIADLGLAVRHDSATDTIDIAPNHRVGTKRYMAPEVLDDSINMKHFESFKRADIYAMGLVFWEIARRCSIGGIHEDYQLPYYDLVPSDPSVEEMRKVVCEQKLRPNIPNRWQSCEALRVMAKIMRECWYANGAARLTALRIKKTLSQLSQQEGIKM

[3] = molecular target: T2, TGF-beta receptor type-1 (Homo sapiens); details: at 10 µM
[4] = molecular target: Insulin-like growth factor 1 receptor (Homo sapiens) (UniProt P08069); details: at 1 µM
[5] = molecular target: Insulin-like growth factor 1 receptor (Homo sapiens) (UniProt P08069); details: at 10 µM
[6] = molecular target: T3, Inhibitor of nuclear factor kappa-B kinase subunit alpha (Homo sapiens) (UniProt O15111); details: at 1 µM
T3 sequence (whole entry): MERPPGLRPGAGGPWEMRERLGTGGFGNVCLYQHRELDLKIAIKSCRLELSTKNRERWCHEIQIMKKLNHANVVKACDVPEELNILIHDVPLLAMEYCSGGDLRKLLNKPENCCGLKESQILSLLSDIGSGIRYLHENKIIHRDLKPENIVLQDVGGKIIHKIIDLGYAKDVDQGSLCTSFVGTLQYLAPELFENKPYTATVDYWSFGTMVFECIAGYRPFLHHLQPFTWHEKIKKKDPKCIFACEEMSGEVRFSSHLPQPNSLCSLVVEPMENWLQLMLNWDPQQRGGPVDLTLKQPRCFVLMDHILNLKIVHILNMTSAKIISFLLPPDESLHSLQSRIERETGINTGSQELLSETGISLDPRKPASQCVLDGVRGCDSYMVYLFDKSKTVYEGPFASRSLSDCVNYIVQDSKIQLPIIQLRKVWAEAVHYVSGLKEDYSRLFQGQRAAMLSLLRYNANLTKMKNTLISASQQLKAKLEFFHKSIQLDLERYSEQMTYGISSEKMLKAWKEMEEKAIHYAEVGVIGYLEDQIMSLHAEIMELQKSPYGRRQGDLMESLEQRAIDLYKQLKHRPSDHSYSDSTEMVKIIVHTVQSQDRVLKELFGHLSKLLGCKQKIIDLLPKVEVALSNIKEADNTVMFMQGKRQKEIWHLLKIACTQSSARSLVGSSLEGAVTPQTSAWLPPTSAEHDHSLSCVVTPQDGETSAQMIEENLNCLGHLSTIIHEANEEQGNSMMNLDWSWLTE

[7] = molecular target: T3, Inhibitor of nuclear factor kappa-B kinase subunit alpha (Homo sapiens); details: at 10 µM
[8] = molecular target: Insulin receptor (Homo sapiens) (UniProt P06213); details: at 1 µM
[9] = molecular target: Insulin receptor (Homo sapiens) (UniProt P06213); details: at 10 µM
[10] = molecular target: Insulin receptor (Homo sapiens) (UniProt P06213); details: at 1 µM; remark: listed apart in the source
[11] = molecular target: Insulin receptor (Homo sapiens) (UniProt P06213); details: at 10 µM; remark: listed apart in the source
[12] = molecular target: Interleukin-1 receptor-associated kinase 1 (Homo sapiens) (UniProt P51617); details: at 1 µM
[13] = molecular target: Interleukin-1 receptor-associated kinase 1 (Homo sapiens) (UniProt P51617); details: at 10 µM
[14] = molecular target: Insulin receptor-related protein (Homo sapiens) (UniProt P14616); details: at 1 µM
[15] = molecular target: Insulin receptor-related protein (Homo sapiens) (UniProt P14616); details: at 10 µM
[16] = molecular target: T4, Tyrosine-protein kinase ITK/TSK (Homo sapiens) (UniProt Q08881); details: at 1 µM
T4 sequence (whole entry): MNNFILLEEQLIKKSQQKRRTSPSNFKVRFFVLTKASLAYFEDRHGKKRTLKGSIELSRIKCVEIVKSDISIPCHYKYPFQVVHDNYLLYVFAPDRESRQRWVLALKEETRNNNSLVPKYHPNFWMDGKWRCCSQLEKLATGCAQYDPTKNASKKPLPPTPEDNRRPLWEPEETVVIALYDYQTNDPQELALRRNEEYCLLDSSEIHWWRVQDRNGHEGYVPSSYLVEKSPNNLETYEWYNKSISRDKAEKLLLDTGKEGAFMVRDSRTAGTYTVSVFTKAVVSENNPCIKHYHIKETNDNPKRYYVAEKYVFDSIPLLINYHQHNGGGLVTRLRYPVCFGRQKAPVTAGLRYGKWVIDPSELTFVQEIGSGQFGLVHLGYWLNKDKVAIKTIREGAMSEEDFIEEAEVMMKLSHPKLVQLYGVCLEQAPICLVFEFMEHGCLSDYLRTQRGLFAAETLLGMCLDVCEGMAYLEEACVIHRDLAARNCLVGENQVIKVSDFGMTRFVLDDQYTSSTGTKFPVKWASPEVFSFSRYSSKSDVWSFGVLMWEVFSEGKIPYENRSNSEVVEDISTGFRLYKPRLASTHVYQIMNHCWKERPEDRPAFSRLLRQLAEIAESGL

[17] = molecular target: T5, Inhibitor of nuclear factor kappa-B kinase subunit beta (Homo sapiens) (UniProt O14920); details: at 1 µM
T5 sequence (whole entry): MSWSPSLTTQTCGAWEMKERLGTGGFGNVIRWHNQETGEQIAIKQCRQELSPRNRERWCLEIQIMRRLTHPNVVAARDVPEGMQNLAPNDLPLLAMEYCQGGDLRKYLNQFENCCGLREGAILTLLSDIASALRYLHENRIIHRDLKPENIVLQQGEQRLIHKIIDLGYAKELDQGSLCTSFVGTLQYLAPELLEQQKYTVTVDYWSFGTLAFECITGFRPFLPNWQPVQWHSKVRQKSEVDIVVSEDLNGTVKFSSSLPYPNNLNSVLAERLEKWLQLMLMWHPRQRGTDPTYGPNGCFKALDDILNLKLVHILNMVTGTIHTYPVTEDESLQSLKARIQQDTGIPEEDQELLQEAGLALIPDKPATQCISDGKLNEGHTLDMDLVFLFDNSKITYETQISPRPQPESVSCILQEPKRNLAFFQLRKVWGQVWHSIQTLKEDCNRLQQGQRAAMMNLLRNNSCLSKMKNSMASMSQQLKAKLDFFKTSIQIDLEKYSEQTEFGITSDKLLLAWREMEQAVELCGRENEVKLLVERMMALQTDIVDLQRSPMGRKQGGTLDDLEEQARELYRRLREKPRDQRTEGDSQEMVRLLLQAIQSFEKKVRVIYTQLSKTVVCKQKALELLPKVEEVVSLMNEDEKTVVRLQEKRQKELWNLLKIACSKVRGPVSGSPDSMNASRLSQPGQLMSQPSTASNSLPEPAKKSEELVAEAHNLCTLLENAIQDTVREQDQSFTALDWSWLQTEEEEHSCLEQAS

[18] = molecular target: T5, Inhibitor of nuclear factor kappa-B kinase subunit beta (Homo sapiens); details: at 10 µM
[19] = molecular target: T6, Interleukin-1 receptor-associated kinase 4 (Homo sapiens) (UniProt Q9NWZ3); details: at 1 µM
T6 sequence (whole entry): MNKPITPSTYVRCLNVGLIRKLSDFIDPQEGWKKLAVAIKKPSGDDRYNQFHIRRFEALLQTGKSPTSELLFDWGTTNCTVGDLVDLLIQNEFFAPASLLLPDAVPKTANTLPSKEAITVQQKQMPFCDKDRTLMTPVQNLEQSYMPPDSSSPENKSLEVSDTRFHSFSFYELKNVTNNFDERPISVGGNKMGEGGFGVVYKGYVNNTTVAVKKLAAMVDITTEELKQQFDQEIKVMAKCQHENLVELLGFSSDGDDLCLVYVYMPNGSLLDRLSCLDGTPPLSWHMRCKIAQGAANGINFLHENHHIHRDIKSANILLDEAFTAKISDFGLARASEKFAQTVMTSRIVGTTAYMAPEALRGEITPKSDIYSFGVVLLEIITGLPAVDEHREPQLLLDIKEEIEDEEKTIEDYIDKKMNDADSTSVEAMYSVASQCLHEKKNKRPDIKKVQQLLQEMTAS

[20] = molecular target: T6, Interleukin-1 receptor-associated kinase 4 (Homo sapiens); details: at 10 µM

Chain of Insulin receptor (Homo sapiens) (P06213 28-758 limits assumed): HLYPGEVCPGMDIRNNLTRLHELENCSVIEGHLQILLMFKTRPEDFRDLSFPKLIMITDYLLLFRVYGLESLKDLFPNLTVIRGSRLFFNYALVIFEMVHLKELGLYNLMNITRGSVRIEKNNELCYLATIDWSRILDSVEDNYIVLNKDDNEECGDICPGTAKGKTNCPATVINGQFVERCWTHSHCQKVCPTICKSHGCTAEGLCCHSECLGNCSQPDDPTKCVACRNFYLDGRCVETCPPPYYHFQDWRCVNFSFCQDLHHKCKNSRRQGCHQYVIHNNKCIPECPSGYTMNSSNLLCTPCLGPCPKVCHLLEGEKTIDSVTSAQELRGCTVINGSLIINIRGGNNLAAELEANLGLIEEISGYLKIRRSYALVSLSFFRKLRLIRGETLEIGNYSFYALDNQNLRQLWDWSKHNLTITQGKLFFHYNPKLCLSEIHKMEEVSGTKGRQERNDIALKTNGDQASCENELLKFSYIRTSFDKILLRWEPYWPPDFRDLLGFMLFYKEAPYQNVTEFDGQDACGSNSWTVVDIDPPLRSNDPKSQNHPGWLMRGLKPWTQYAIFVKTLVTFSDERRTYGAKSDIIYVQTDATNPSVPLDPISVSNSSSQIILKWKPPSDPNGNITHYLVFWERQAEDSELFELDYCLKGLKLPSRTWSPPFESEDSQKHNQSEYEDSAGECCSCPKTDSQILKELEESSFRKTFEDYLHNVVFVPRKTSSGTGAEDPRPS
Chain of Insulin receptor (Homo sapiens) (P06213 763-1382 limits assumed): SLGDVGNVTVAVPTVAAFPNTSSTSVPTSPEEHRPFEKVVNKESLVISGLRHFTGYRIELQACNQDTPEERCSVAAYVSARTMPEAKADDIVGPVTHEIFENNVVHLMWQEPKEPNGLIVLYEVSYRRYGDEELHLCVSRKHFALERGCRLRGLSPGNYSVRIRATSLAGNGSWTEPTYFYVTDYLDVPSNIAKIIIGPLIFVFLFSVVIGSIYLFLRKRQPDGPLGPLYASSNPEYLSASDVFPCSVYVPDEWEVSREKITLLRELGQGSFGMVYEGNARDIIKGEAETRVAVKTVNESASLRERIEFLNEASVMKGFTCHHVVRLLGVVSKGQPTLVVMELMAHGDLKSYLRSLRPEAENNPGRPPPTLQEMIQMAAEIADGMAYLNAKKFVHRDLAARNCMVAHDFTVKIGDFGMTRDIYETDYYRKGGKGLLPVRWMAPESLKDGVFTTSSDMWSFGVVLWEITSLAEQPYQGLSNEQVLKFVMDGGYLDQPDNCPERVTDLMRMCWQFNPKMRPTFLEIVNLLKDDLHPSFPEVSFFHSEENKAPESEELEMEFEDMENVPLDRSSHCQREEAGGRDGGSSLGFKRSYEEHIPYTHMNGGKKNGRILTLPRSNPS
Chain of Interleukin-1 receptor-associated kinase 1 (Homo sapiens) (P51617 whole entry, looked up): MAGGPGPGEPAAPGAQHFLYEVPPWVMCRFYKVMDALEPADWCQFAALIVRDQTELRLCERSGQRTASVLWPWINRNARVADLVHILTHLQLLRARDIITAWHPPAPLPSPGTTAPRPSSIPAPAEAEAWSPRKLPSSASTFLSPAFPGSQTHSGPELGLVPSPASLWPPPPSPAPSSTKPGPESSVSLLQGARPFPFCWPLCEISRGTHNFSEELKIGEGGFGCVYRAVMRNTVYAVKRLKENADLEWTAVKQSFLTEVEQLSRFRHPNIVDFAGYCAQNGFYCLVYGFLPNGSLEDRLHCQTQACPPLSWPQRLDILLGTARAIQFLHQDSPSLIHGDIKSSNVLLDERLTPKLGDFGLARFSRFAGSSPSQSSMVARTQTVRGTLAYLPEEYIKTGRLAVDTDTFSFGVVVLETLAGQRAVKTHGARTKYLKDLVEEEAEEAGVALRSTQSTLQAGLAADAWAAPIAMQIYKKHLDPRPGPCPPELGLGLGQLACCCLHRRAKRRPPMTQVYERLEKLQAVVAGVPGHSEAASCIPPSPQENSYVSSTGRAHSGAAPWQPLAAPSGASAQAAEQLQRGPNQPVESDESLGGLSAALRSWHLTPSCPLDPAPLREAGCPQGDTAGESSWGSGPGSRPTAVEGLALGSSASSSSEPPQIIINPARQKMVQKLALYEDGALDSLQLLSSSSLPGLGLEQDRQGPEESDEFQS
Chain of Insulin receptor-related protein (Homo sapiens) (P14616 27-742 limits assumed): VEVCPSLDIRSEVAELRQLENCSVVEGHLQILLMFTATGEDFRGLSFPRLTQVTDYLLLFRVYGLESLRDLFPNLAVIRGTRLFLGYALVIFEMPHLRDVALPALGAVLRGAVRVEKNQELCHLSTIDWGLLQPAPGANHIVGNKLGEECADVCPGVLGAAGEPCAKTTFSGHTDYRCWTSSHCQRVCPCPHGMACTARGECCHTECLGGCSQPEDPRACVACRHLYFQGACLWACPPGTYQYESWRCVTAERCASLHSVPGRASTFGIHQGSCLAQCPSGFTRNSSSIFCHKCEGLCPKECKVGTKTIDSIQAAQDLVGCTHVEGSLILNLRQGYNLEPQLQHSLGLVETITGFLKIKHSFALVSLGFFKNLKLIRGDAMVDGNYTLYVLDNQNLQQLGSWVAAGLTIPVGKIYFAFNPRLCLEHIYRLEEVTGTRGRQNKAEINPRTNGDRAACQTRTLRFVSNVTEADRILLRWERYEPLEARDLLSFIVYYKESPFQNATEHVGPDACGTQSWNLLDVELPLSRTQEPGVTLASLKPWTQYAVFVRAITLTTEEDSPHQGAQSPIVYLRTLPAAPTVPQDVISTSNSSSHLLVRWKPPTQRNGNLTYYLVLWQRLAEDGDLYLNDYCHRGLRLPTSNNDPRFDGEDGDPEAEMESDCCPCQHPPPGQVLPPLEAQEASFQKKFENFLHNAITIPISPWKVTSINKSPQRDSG
Chain of Insulin receptor-related protein (Homo sapiens) (P14616 747-1297 limits assumed): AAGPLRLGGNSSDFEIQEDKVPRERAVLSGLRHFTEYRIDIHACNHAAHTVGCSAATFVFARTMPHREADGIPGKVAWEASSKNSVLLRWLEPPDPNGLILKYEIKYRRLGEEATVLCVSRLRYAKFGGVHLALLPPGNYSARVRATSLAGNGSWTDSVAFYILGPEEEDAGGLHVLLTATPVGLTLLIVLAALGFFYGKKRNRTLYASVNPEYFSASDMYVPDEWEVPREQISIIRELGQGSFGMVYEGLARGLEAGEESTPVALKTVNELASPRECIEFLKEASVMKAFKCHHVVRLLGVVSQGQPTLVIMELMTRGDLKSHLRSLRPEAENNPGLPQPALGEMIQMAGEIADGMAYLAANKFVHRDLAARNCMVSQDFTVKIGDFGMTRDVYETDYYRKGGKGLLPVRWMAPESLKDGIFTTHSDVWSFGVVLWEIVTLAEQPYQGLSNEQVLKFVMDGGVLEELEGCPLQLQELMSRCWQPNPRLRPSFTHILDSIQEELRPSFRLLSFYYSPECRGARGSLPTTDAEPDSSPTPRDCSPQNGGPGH
Chain of Insulin-like growth factor 1 receptor (Homo sapiens) (P08069 31-736 limits assumed): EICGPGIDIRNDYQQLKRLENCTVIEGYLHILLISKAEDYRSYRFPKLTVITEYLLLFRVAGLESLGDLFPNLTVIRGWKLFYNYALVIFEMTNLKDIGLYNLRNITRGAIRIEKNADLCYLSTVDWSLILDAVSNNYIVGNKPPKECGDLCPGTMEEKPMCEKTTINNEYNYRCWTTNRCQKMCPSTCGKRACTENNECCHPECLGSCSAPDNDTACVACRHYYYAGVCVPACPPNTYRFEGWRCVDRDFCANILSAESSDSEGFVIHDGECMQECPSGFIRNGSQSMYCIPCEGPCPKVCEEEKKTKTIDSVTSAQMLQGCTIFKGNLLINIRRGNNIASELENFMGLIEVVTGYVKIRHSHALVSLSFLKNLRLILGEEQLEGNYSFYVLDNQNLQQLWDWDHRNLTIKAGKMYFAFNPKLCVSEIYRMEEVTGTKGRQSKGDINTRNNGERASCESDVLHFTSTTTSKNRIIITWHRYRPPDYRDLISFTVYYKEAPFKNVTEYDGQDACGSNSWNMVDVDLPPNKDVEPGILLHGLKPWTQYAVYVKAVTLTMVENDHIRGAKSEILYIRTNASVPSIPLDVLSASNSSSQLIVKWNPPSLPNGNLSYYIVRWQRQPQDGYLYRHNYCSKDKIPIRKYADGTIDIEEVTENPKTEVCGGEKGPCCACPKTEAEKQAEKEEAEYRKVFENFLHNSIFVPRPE
Chain of Insulin-like growth factor 1 receptor (Homo sapiens) (P08069 741-1367 limits assumed): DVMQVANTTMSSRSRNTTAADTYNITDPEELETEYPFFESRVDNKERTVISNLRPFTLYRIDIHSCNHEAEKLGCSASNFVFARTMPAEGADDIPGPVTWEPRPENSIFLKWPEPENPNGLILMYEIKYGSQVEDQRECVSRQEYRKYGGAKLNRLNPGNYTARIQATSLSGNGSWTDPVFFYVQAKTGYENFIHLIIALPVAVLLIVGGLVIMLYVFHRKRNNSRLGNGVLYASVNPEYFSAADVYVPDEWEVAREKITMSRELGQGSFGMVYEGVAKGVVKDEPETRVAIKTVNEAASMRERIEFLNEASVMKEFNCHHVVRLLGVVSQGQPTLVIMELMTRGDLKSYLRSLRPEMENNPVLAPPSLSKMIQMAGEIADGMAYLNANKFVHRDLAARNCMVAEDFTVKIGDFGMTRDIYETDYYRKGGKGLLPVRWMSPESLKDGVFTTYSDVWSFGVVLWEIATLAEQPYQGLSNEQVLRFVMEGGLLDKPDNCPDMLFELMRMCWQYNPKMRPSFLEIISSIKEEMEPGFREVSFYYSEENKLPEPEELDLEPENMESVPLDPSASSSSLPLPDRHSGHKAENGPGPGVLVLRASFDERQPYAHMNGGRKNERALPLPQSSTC

Row | SMILES | residual activity [1] [%] | residual activity [2] [%] | residual activity [3] [%] | residual activity [4] [%] | residual activity [5] [%] | residual activity [6] [%] | residual activity [7] [%] | residual activity [8] [%] | residual activity [9] [%] | residual activity [10] [%] | residual activity [11] [%] | residual activity [12] [%] | residual activity [13] [%] | residual activity [14] [%] | residual activity [15] [%] | residual activity [16] [%] | residual activity [17] [%] | residual activity [18] [%] | residual activity [19] [%] | residual activity [20] [%]
1 | COc1ccc2c(c1)c(C1=C(c3c[nH]c4ccccc34)C(=O)NC1=O)cn2CCCN(C)C | 24 | 69 | 49 | 101 | 82 | 80 | 64 | 100 | 73 | 97 | 71 | 81 | 75 | 122 | 67 | 101 | – | – | – | –
2 | O=c1cc(N2CCOCC2)oc2c1ccc1ccccc12 | 71 | 89 | 88 | – | – | – | – | 108 | 91 | 103 | 97 | 83 | 88 | – | 98 | 96 | 96 | 94 | 96 | 88
3 | O=C(NC(NC(=S)Nc1ccc(F)c([N+](=O)[O-])c1)C(Cl)(Cl)Cl)C(c1ccccc1)c1ccccc1 (configuration not stated) | 74 | 98 | 87 | 85 | 85 | 90 | 100 | – | 96 | 98 | 93 | – | – | 126 | – | – | – | – | – | –

Source: ChEMBL document CHEMBL2218924, “A broad activity screen in support of a chemogenomic map for kinase signalling research and drug discovery” (Biochem J, 2013)
